Measured values: ChEMBL document CHEMBL3433997, “St. Jude Leishmania screening dataset” (2016)

Tests used:
Format in all cases: functional
[1] = biological target: Solute carrier family 2, facilitated glucose transporter member 1 (Homo sapiens) (UniProt P11166); experiment: ST_JUDE_LEISH: Cytotoxicity at 2uM final concentration against transgenic Leishmania Mexicana promastigotes LmGLUT1 that are glucose transport deficient and complemented with the human glucose transporter GLUT1. Activity is measured by DNA content using SYBR green in vitro
Solute carrier family 2, facilitated glucose transporter member 1 (Homo sapiens), sequence (P11166 whole entry): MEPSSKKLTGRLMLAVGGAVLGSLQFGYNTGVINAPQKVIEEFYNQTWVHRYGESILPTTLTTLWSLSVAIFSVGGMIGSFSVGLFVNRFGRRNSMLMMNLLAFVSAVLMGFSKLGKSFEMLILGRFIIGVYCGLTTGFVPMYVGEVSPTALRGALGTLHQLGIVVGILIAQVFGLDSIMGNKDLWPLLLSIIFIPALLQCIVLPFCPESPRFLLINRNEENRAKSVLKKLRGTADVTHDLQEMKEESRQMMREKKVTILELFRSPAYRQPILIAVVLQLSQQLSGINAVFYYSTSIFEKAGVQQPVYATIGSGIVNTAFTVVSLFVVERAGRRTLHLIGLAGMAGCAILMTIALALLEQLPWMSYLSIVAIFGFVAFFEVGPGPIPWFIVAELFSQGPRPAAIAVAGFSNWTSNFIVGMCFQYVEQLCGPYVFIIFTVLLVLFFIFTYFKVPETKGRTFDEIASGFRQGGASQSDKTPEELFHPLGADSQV

[2] = biological target: Hexose transporter 1 (Plasmodium falciparum) (UniProt O97467); experiment: ST_JUDE_LEISH: Cytotoxicity at 2uM final concentration against transgenic Leishmania Mexicana promastigotes LmPfHT that are glucose transport deficient and complemented with the Plasmodium falciparum hexose transporter. Activity is measured by DNA content using SYBR green in vitro
[3] = biological target: Glucose transporter (Leishmania mexicana) (UniProt O61059); experiment: ST_JUDE_LEISH: Cytotoxicity at 2uM final concentration against transgenic Leishmania Mexicana promastigotes LmGT2 that are glucose transport deficient and complemented with the L. Mexicana glucose transporter 2. Activity is measured by DNA content using SYBR green in vitro

| Compound | inhibition [1] [%] | inhibition [2] [%] | inhibition [3] [%] |
| --- | --- | --- | --- |
| C=CCn1c(=N)n(CC(O)c2ccc(Cl)c(Cl)c2)c2ccccc21 (configuration not stated) | 2.79 | 3.84 | 0.9 |
| O=C(Nc1cccc(-c2ccc(-c3nc4cc(C(F)(F)F)ccc4[nH]3)cc2)c1)Nc1ccc(Cl)c(Cl)c1 | 3.88 | 2.8 | 1.65 |
| Cc1cc(=NN=Cc2ccccc2Cl)c2cc(F)ccc2[nH]1 | 3.99 | 2.95 | 2.23 |
| O=C(Cc1c[nH]cn1)Nc1ccc(-c2ccc(-c3nc4ccccc4[nH]3)s2)cc1 | 4.05 | 5.17 | 1.71 |
| CN(C)CCN1CCN(Cc2ccc(-c3cccc(-c4nc5ccccc5[nH]4)c3)cc2)CC1 | -2.11 | -0.12 | -0.98 |
| COc1cc(NCC2(CNCc3cn(Cc4ccccc4)c4ccccc34)CCCCC2)nc2ccccc12 | -0.66 | -0.02 | -0.38 |
| COc1ccc(C(=O)NC(c2ccc(Cl)cc2Cl)c2cc(Cl)c3cccnc3c2O)cc1 (configuration not stated) | 0.87 | 3.16 | -1.58 |
| Cc1c(CNCCCNc2cc(=O)c3ccccc3[nH]2)sc(C(F)=C(F)F)c1Br | 6.84 | 5.03 | 5.8 |
| COc1ccc(Nc2nccc(-c3ccc4c(-c5ccsc5)cnc(N)c4c3)n2)cc1 | 1.99 | 7.26 | 6.65 |
| O=S(=O)(Nc1ccc(CCN2CCC(N3CCCCC3)CC2)cc1)c1cccc(C(F)(F)F)c1 | 6.42 | 7.5 | 5.56 |
| CC(C)CN(C)Cc1ccc(-c2ccc(-c3nc4ccccc4[nH]3)s2)cc1 | -1.24 | -0.64 | -1.65 |
| COc1ccc(Cc2cnc(N)nc2N)cc1OCCCOc1ccccc1 | -0.49 | 0.92 | -0.52 |
| Cc1cc(=NN=Cc2ccc(Cl)cc2)c2ccc(F)cc2[nH]1 | 2.07 | 2.71 | 1.54 |
| CCn1c(C)c(C)c2cc(C(=O)Nc3ccon3)ccc21 | 1.66 | 1.02 | 0.74 |
| CCN(CC)CCN(Cc1ccc(-c2ccc(C(F)(F)F)cc2)cc1)C(=O)Cn1c(CCc2cccc(F)c2F)cc(=O)c2c1CCCC2 | 11.6 | 12.3 | 9.85 |
| CC(C(=O)N1CCCC1)N1CCN(C(c2ccccc2)c2ccccc2)CC1 (configuration not stated) | 2 | 2.36 | 2.74 |
| Cc1[nH]c(C)c(-c2ccc(-c3cccc(Cl)c3)nc2)c(=O)c1Br | 0 | 1.07 | 0.63 |
| CCCN1CCN(CC(O)CNC(=O)Nc2ccc(Br)cc2)CC1 (configuration not stated) | 3.68 | 4.03 | 3.09 |
| CCOC(=O)c1ccc(NC(=O)Nc2ccc(-c3ccc(-c4nc5cc(C(F)(F)F)ccc5[nH]4)cc3)cc2)cc1 | -1.59 | -0.19 | 1.54 |
| O=C(Nc1ccc(Cl)cc1)N[C@H]1CCN(Cc2ccc(OCCCN3CCCCC3)cc2)C1 | -0.92 | 1.45 | 0.1 |
| Cc1[nH]c(C)c(-c2ccc(-c3cccc(Cl)c3)nc2)c(=O)c1Cl | 0.79 | 2.52 | 1.48 |
| CCCCc1ccc(-c2c(N)nc(N)nc2CC)cc1 | 11.5 | 9.06 | 8.51 |
| Clc1ccc(C=NNc2ccnc3cc(Cl)ccc23)cc1 | 0.42 | 0.11 | -0.42 |
| O=C(Nc1cccc(-c2ccc(-c3nc4cc(F)ccc4[nH]3)cc2)c1)c1ccoc1 | 1.01 | 1.14 | -0.42 |
